Data published in the supplement of paper PMC6555819.

Columns and labels:
Assay in all cases: PBM binding z-score (relative to random genomic background probes); higher = stronger binding; sequences stand for … in GC…GCGATTGACAGCGTAGAATGAAGG
[1] = tested on: PPARg:RXRa DBDmut IVT, anti-RXR (DBD mutation: RXRa K156A/R161A, NR concentration 270 nM, RXRa partner concentration 90 nM)
Method in brief: (§1)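 Ligand-free nuclear receptor dimers were applied to custom Agilent 4×180K protein-binding microarrays whose double-stranded probes carried direct-repeat seeds, single-nucleotide variants, half-site ablations and random human genomic background sequences in 34-nt variable regions. Incubation lasted 1 h. Binding z-scores were computed against the random background probes from regression-normalized fluorescence.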

[2] = tested on: PPARg:RXRa IVT, anti-PPARg (NR concentration 270 nM, RXRa partner concentration 90 nM)
Method in brief: as §1

[3] = tested on: PPARg DBDmut:RXRa IVT, anti-PPARg (DBD mutation: PPARg1 K132A/R137A, NR concentration 270 nM, RXRa partner concentration 90 nM)
Method in brief: as §1

[4] = tested on: PPARg DBDmut IVT, anti-PPARg (DBD mutation: PPARg1 K132A/R137A, NR concentration 270 nM)
Method in brief: as §1

[5] = tested on: PPARg homodimer (NR concentration 180 nM)
Method in brief: as §1

[6] = tested on: PXR:RXRa (NR concentration 270 nM, RXRa partner concentration 90 nM)
Method in brief: as §1

[7] = tested on: PXR homodimer (NR concentration 270 nM)
Method in brief: as §1

[8] = tested on: RARa:RXR (NR concentration 270 nM, RXRa partner concentration 90 nM)
Method in brief: as §1

[9] = tested on: RARa homodimer (NR concentration 270 nM)
Method in brief: as §1

[10] = tested on: RARb:RXRa (NR concentration 270 nM, RXRa partner concentration 90 nM)
Method in brief: as §1

Row | Sequence | PBM binding z-score [1] | PBM binding z-score [2] | PBM binding z-score [3] | PBM binding z-score [4] | PBM binding z-score [5] | PBM binding z-score [6] | PBM binding z-score [7] | PBM binding z-score [8] | PBM binding z-score [9] | PBM binding z-score [10]
1 | CCGGGTAGGTTATGGGGCATTCAGGCAACGGTGA | 0.0778 | 1.73 | -0.642 | -0.773 | 0.724 | 0.144 | 0.122 | 0.51 | 0.0053 | 1.1
2 | ACTAGCAGGCCAAGTTTGGGTCGCTCAAACAAAG | 0.683 | 0.332 | -0.842 | -0.527 | -0.566 | -0.33 | -0.606 | -0.147 | -1.09 | 0.491
3 | AGAATGAGGTTACCAAAGATCAGAGAAACGCTTG | 3.76 | 3.32 | 1.01 | 0.709 | 0.304 | 1.28 | 0.161 | 2.02 | 0.489 | 2.09
4 | GCTGCTAGGCCAACTGATGGTCAGCTAAAGCTCG | 1.28 | -0.0931 | -1.27 | -1.3 | -0.811 | -0.987 | -0.793 | -0.653 | -1.39 | 0.829
5 | TCATATAGGTAAATGGTAGGTGAAAGTCCGATCT | 4.03 | 3.04 | 0.629 | 0.943 | 1.37 | 0.974 | 0.669 | 1.43 | 1.61 | 0.698
6 | GCTACTAGTTGAAAGGGCAACCGAATGATTCTCG | 0.65 | 1.33 | 0.246 | -0.547 | 0.922 | 0.637 | -0.0671 | 1.32 | -0.371 | 1.95
7 | CCGAGGAGGTTATGGGGCATTCAGGCAACGGTGA | 0.461 | 1.61 | -0.326 | -0.847 | 1.13 | 0.815 | -0.214 | 1.43 | -0.195 | 1.73
8 | CTACCAAGGTGAACAAGGTCGATGATTACTATTC | 2.72 | 2.64 | 0.547 | 0.654 | 0.419 | 1.43 | 0.443 | 1.63 | 0.548 | 1.95
9 | TCATATAGGTAATACAGGTGAAGGTCGGCATCTA | 4.61 | 3.61 | 1.2 | 1.45 | 1.83 | 1.16 | 0.89 | 1.69 | 2.17 | 1.22
10 | ATTCCAAGGTGATCGTGAGGTCGTTGATACTAAC | 0.951 | 1.47 | 0.731 | 0.342 | 0.792 | 3.26 | 1.64 | 2.55 | 0.906 | 1.33
11 | TCGAGTTGGTTAGTCGGGGCATTCAGCCAACATA | 0.597 | 0.172 | -0.755 | -0.529 | -0.2 | 0.148 | 0.163 | 0.142 | -0.783 | 0.122
12 | CCTACTGGGCCAAAGGTCATTTATTCCAATGCTC | 5.13 | 6.94 | 0.54 | 0.179 | 5.03 | 5.54 | 1.8 | 6.34 | 2.22 | 4.25
13 | GATAGCAGGCCATTTGGGTCACTCAATGACGGGC | 3.66 | 3.5 | -0.0916 | -0.698 | -0.0574 | 0.523 | 0.0979 | 0.747 | -0.472 | 1.55
14 | CGTCCACGGTCATAGGAGGTCAGTGAAGACAGAT | 0.0707 | 2.02 | -0.535 | -1.15 | 1.73 | 3.88 | 0.754 | 2.6 | 0.207 | 3.65
15 | AGAACGACGGCACGCTGAGTTGATAGCAGAGTAG | -0.407 | -0.737 | -0.755 | -1.05 | -0.628 | -0.462 | 0.0818 | -0.447 | -0.252 | -0.524
16 | ACTATTAGTTGAGACGTGGGCAACCGATAGGTTG | -0.218 | -0.152 | 0.175 | 0.352 | -0.426 | -0.64 | -0.53 | -0.914 | -0.357 | -0.226
17 | ACTATTAGTTGAGACGAGGGCACCCGATAGGTTG | -0.207 | 0.476 | 0.77 | 0.797 | -0.607 | 1.33 | 0.328 | 1.2 | 0.511 | 0.966
18 | TTACCAAGGCGAGCTGAGGTCGTTGATCCAACTC | 0.105 | -0.00723 | -0.484 | -0.938 | -0.375 | 1.71 | 0.0318 | 1.57 | -0.628 | 0.286
19 | GCTGCTAGGTCAACTTATGGTCAGCTAAAGCTCG | 4.77 | 4.25 | -0.352 | -0.235 | 2.49 | 2.17 | -0.587 | 3.6 | 0.316 | 4.4
20 | TCATATAGGTAAAGGTGAAAGGCGAACGATATGA | 4.32 | 4.06 | 1.46 | 1.05 | 1.25 | 0.986 | 0.264 | 1.81 | 0.996 | 1.99
21 | CCTCGGAGGACAACAGGAGATCAGAGCTGCCAGA | -0.232 | -0.63 | -1.13 | -1.73 | -0.0101 | -0.68 | -0.412 | -0.621 | -0.0651 | 0.694
22 | TGAATGAGGTTAAAGATCGGGGAACGTGGCGTCG | 2.68 | 3.12 | 1.11 | -0.0519 | 0.857 | 1.55 | 0.231 | 2.5 | 0.262 | 2.15
23 | ATCTCTAGGTAAAAATTCAGTGAATCCCGAGGAT | 1.24 | 1.17 | 1.27 | 1.13 | 0.243 | -0.0506 | -0.317 | -0.0791 | 0.766 | 0.165
24 | TCGAGTAGGTTAGTCGGGCCATTCAGCCAACATA | 1.97 | 1.9 | -0.829 | -1.18 | -0.154 | -0.339 | -0.506 | -0.314 | -1 | 0.287
